Data reported in PubChem BioAssay (EPA / NIEHS).
Values joined by “and” are separate entries in the source; they are usually repeats but may differ in a detail not shown here. Equal values may be shown once. Results filed as inconclusive are left out. Some compounds were tested as several samples or in several runs, with calls that do not always agree. Active and inactive are the calls of the source. Rule for the calls, unless noted: active = hit-call score of the fitted dose curve at least 0.9, where 1 is the maximum; inactive = score below 0.9.

Assay: CCTE_Shafer_MEA_acute_LDH: CCTE's Lactate Dehydrogenase Assay for Cytotoxicity in the Neural Acute Assay, Shafer Lab (AID 2284086; active = hit-call score of the fitted dose curve at least 0.9, where 1 is the maximum;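 note: active means LDH release rises above DMSO vehicle level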)
Outline: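 Medium from rat cortical neuron MEA cultures sampled right after the 40 min compound-exposure recording; released LDH measured by absorbance at 490 nm. Analyzed as signal gain relative to DMSO.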

SMILES	outcome	AC50
CCSC(=O)N(CC)C1CCCCC1	inactive	–
Nc1ccc(-c2ccc(N)cc2)cc1	inactive	–
O=C(O)C(F)(F)C(F)(F)C(F)(F)C(F)(F)C(F)(F)F	inactive	–
O=C(N[C@H]1CN2CCC1CC2)c1cc2ccoc2cn1	inactive	–
C=CC(N)=O	inactive	–
CCC(C)c1cc([N+](=O)[O-])cc([N+](=O)[O-])c1O (stereo unspecified)	inactive	–
CO/C=C(/C(=O)OC)c1ccccc1COc1cccc(C(F)(F)F)n1	inactive	–
CCCN(CCC)N=O	inactive	–
CN(C)CCO	inactive	–
c1ccc(-c2ccccc2)cc1	inactive	–
ClC1=C(Cl)[C@]2(Cl)[C@@H]3[C@@H](Cl)[C@H]4O[C@H]4[C@@H]3C1(Cl)C2(Cl)Cl	inactive	–
CCCCCCCCCc1ccc(O)cc1	inactive	–
CCCCCCCCCC[N+](C)(C)CCCCCCCCCC	–	31.3 µM (active)
Clc1ccc(C(Cl)(Cl)Cl)cc1	inactive	–
CC#Cc1cc(C)nc(Nc2ccccc2)n1	inactive	–
COc1ccc(O)c(C(C)(C)C)c1	inactive	–
ClC1=C(Cl)[C@]2(Cl)[C@@H]3[C@@H]4C[C@@H]([C@H]5O[C@@H]45)[C@@H]3[C@@]1(Cl)C2(Cl)Cl	inactive	–
CCC(C)(CC)c1cc(NC(=O)c2c(OC)cccc2OC)on1	inactive	–
CCC(C)(c1ccc(O)cc1)c1ccc(O)cc1	inactive	–
CC(C)C(=O)OCC(C)(C)C(OC(=O)C(C)C)C(C)C (stereo unspecified)	inactive	–
ClC(Cl)=C(c1ccc(Cl)cc1)c1ccc(Cl)cc1	inactive	–

Assay: CCTE_Shafer_MEA_dev_mutual_information_norm: CCTE's Neural Network Formation Assay for Mutual Information Normalization, Shafer Lab (AID 2284091);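 for AC50: mutual information between electrodes summarised as area under curve across four recording days; potency is for a decrease in mutual information relative to DMSO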
Outline: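 Developing rat cortical networks on 16-electrode MEA wells are treated throughout formation (DIV 0–12). Shared electrode information is recorded four times, converted to area-under-curve, and fitted for decreases against DMSO vehicle.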

SMILES	outcome	AC50
c1cc2ccc3cccc4ccc(c1)c2c34	inactive	–
O=C(O)C(F)(F)C(F)(F)C(F)(F)C(F)(F)C(F)(F)F	inactive	–
Oc1ccc(C(c2ccc(O)cc2)(C(F)(F)F)C(F)(F)F)cc1	inactive	–
O=C(O)C(F)(F)C(F)(F)C(F)(F)C(F)(F)C(F)(F)C(F)(F)C(F)(F)C(F)(F)F	inactive	–
C=CC(N)=O	inactive	–
O=S(=O)(O)C(F)(F)C(F)(F)C(F)(F)C(F)(F)C(F)(F)C(F)(F)F	inactive	–
CO/C=C(/C(=O)OC)c1ccccc1COc1cccc(C(F)(F)F)n1	–	183 nM (active) and 312 nM (active)
NS(=O)(=O)C(F)(F)C(F)(F)C(F)(F)C(F)(F)C(F)(F)C(F)(F)C(F)(F)C(F)(F)F	inactive	–
ClC1=C(Cl)[C@]2(Cl)[C@@H]3[C@@H](Cl)[C@H]4O[C@H]4[C@@H]3C1(Cl)C2(Cl)Cl	inactive	–
ClC1=C(Cl)[C@]2(Cl)[C@@H]3[C@H]4C[C@H]([C@@H]5O[C@H]45)[C@@H]3[C@@]1(Cl)C2(Cl)Cl	inactive	–
Clc1ccc(C(c2ccccc2Cl)C(Cl)(Cl)Cl)cc1 (stereo unspecified)	–	0.0113 µM (active)
COc1ccc(O)c(C(C)(C)C)c1	inactive	–
ClC1=C(Cl)[C@]2(Cl)[C@@H]3[C@@H]4C[C@@H]([C@H]5O[C@@H]45)[C@@H]3[C@@]1(Cl)C2(Cl)Cl	–	15 µM (active)
O=S(=O)(O)C(F)(F)C(F)(F)C(F)(F)C(F)(F)F	inactive	–
CCC(C)(c1ccc(O)cc1)c1ccc(O)cc1	inactive	–
ClC(Cl)=C(c1ccc(Cl)cc1)c1ccc(Cl)cc1	–	2.19 µM (active)
CCOP(=S)(OCC)SCSC(C)(C)C	–	23.4 µM (active) and 21.7 µM (active)

Assay: CCTE_Shafer_MEA_dev_correlation_coefficient_mean: CCTE's Neural Network Formation Assay for Mean Correlation Coefficient, Shafer Lab (AID 2284093);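 for AC50: well mean pairwise spike train correlation integrated as AUC over recording days 5 to 12; potency fitted for loss of correlation relative to DMSO vehicle wells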
Outline: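 Spontaneous activity recorded on days 5, 7, 9 and 12 post-plating; pairwise spike correlations are averaged across active electrodes and collapsed to an area-under-curve. Rat cortical cultures are dosed from plating through 12 days, with compound renewed at media changes.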

SMILES	outcome	AC50
c1cc2ccc3cccc4ccc(c1)c2c34	inactive	–
O=C(O)C(F)(F)C(F)(F)C(F)(F)C(F)(F)C(F)(F)F	inactive	–
Oc1ccc(C(c2ccc(O)cc2)(C(F)(F)F)C(F)(F)F)cc1	inactive	–
O=C(O)C(F)(F)C(F)(F)C(F)(F)C(F)(F)C(F)(F)C(F)(F)C(F)(F)C(F)(F)F	inactive	–
C=CC(N)=O	inactive	–
O=S(=O)(O)C(F)(F)C(F)(F)C(F)(F)C(F)(F)C(F)(F)C(F)(F)F	inactive	–
CO/C=C(/C(=O)OC)c1ccccc1COc1cccc(C(F)(F)F)n1	–	244 nM (active) and 459 nM (active)
NS(=O)(=O)C(F)(F)C(F)(F)C(F)(F)C(F)(F)C(F)(F)C(F)(F)C(F)(F)C(F)(F)F	inactive	22.6 µM (active)
ClC1=C(Cl)[C@]2(Cl)[C@@H]3[C@@H](Cl)[C@H]4O[C@H]4[C@@H]3C1(Cl)C2(Cl)Cl	–	27.5 µM (active)
ClC1=C(Cl)[C@]2(Cl)[C@@H]3[C@H]4C[C@H]([C@@H]5O[C@H]45)[C@@H]3[C@@]1(Cl)C2(Cl)Cl	inactive	–
Clc1ccc(C(c2ccccc2Cl)C(Cl)(Cl)Cl)cc1 (stereo unspecified)	–	0.199 µM (active)
COc1ccc(O)c(C(C)(C)C)c1	inactive	–
ClC1=C(Cl)[C@]2(Cl)[C@@H]3[C@@H]4C[C@@H]([C@H]5O[C@@H]45)[C@@H]3[C@@]1(Cl)C2(Cl)Cl	–	23.6 µM (active)
O=S(=O)(O)C(F)(F)C(F)(F)C(F)(F)C(F)(F)F	inactive	–
CCC(C)(c1ccc(O)cc1)c1ccc(O)cc1	inactive	–
ClC(Cl)=C(c1ccc(Cl)cc1)c1ccc(Cl)cc1	–	3.9 µM (active)
CCOP(=S)(OCC)SCSC(C)(C)C	–	23.3 µM (active) and 24.2 µM (active)
